From PubChem BioAssay
In the library only some 4.4% were active in any assay of this set; here they are far more common.
PfHsp90 yeast 2 = growth inhibition of yeast expressing Plasmodium Hsp90; S. cerevisiae expressing PfHsp90, BacTiter-Glo ATP, 48 h; yeast lacking PDR1 and PDR3 efflux regulators; inhibition, % at 9.4 µM; 310,000 compounds, 0.32% hits;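 active = every replicate shows inhibition above about 80%, whatever the replicate mean, limit read from the data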;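 note: 0% = DMSO neutral controls and 100% = 20 µM radicicol positive controls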
tim10-1 inh = tim10-1 yeast growth inhibition; 330,000 compounds, 2.2% hits; AID 463190; S. cerevisiae tim10-1 ts strain growth, BacTiter-Glo, 24 h; inhibition, % at 20 µM;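 active = inhibition of at least 40%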;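 note: mutant grown at 25 °C; 0% = DMSO wells with yeast and 100% = wells holding no yeast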
tim23-1 inh = growth inhibitors of tim23-1 mutant yeast | 330,000 compounds, 1.3% hits | S. cerevisiae tim23-1 growth, BacTiter-Glo luminescence, 24 h | inhibition, % at 20 µM;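 active = growth inhibition of the mutant yeast at or above 50%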;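 note: temperature-sensitive mutant grown at 25 °C; plate controls were DMSO-treated mutant yeast for no effect and medium wells lacking yeast for full effect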
SKKanGAS inh = SKKanGAS growth inhibition. AID 1662. inhibition, % at 7.5 µM. 300,000 compounds, 1.3% hits. S. pyogenes SKKanGAS, kanamycin growth, BacTiter-Glo, 6 h;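 active = mean replicate score, as percent of positive control median, at least 50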;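 note: strain carries kanamycin resistance gene driven by streptokinase promoter and grows in 40 µg/ml kanamycin; loss of luminescence reflects streptokinase promoter inhibition or plain growth inhibition; 0% = median of DMSO wells and 100% = positive control at its reference dose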
TIM10 inh = inhibits growth of TIM10 yeast strain. S. cerevisiae TIM10 strain growth, BacTiter-Glo luminescence, 24 h. inhibition, % at 10 µM. 330,000 compounds, 1.4% hits;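 active = inhibition of 40% or more at the single tested concentration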;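 note: wild-type TIM10 isogenic control strain grown at permissive 25 °C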
Starred values were filed as active, the others as inactive; / = not tested or not shown.

SMILES	PfHsp90 yeast 2	tim10-1 inh	tim23-1 inh	SKKanGAS inh	TIM10 inh
CC(C)C[C@H](NC(=O)c1nc[nH]c1C(=O)NC(c1ccccc1)c1ccccc1)C(=O)OC(C)(C)C	24	10	12	60*	13
CCN(CC)C(=O)[C@H]1C[C@H](CC(=O)NCCN2CCOCC2)C(=O)N2CCc3c([nH]c4cc(-c5ccco5)ccc34)[C@]12C	31	15	39	/	1
CC(C)CCn1c(=O)c(C(=O)N/N=C/c2cccc(F)c2)c(O)c2ccccc21	18	-25	-1	81*	0
CN1C(=O)C(N=Nc2ccc([N+](=O)[O-])cc2)SC1=S (centres undefined)	114*	/	/	/	/
O=S(=O)(Nc1nc2ccccc2nc1Cl)c1ccc2ccccc2c1	-40	37	29	51*	-1
Cc1cccc(CC2CC(=O)N(c3nc4ccccc4s3)C2=O)c1 (centres undefined)	-9	34	31	-2	32
CC1(C)CC[C@]2(C(=O)O)CC[C@]3(C)C(=CC[C@@H]4[C@@]5(C)CC[C@H](O[C@@H]6O[C@H](C(=O)O)[C@@H](O)[C@H](O[C@@H]7OC[C@H](O)[C@H](O)[C@H]7O)[C@H]6O)C(C)(C)[C@@H]5CC[C@]43C)[C@@H]2C1	108*	-253	-84	/	-12
O=C(COC(=O)CNC(=O)c1ccc2c(c1)OCO2)Nc1ncc(Cl)cc1Cl	2	0	8	0	16
Cn1c(=O)c2c(nc(C(O)c3ccccc3)n2C)n(C)c1=O (centres undefined)	13	/	/	/	/
Nc1nnc(Sc2ccc(Cl)cc2[N+](=O)[O-])s1	23	15	-2	-5	3
N#Cc1cccc(NC(=O)CNc2cc(S(=O)(=O)N3CCOCC3)ccc2N2CCCC2)c1	35	9	-5	/	1
CC1(C)N=C(N)NC(Nc2ccccc2)=N1	-2	6	0	64*	-1
COC(=O)c1ccccc1NC(=O)CCC(=O)N1CC(C)Oc2ccc(C)cc21 (centres undefined)	7	18	14	-2	10
Cc1nn(-c2ccccc2)c2sc(C(=O)N3CCc4ccccc4C3)cc12	-33	/	/	55*	/
O=c1[nH]c(-c2ccccn2)nc(C(F)(F)F)c1Br	90*	16	-12	12	34
Cc1ccc(NS(=O)(=O)c2ccc(Cl)c(NC(=S)NC(=O)C3CCCCC3)c2)cc1Cl	-2	4	17	84*	5
Cc1cc(N(C)C)ccc1N=Nc1ccc2ncccc2c1	18	25	18	54*	-1
Cn1cccc1C(=O)NNC(=O)COc1ccccc1Cl	-5	-8	0	/	-3
O=C(NC1CCCCC1)C(c1cccnc1)N(CCc1ccccc1)C(=O)Cc1cccs1 (centres undefined)	-7	-3	-14	2	-3
NC(=O)c1cc(C(=O)Cc2ccccc2)c[nH]1	-6	1	3	92*	-9
O=C1[C@@H]2C(c3cccnc3)=NO[C@@H]2C(=O)N1c1ccc(Br)cc1	94*	-6	11	-1	3
COC(=O)[C@H](Cc1ccccc1)NC(=O)Cn1cnc2c(NCc3ccccc3)ncnc21	1	6	16	/	-12
O=[N+]([O-])c1ccc(O)c(/C=N/Nc2nc3ccccc3[nH]2)c1	20	10	7	71*	13
COCCn1c(-c2ccccc2)csc1=Nc1cccnc1	-82	12	30	-2	4
Cc1cccc(NC(=O)C(=O)NNC(=O)c2ccc(C(C)(C)C)cc2)c1	-32	-75	-42	85*	-31
SMILES	PfHsp90 yeast 2	tim10-1 inh	tim23-1 inh	SKKanGAS inh	TIM10 inh
Cc1nc2ccc(NC(=O)c3ccc(C)c(S(=O)(=O)N4CCOCC4)c3)cc2s1	-11	8	23	/	9
Cc1cc(NC(=O)CN2C(=O)NC(c3ccccc3)(c3ccc(C)c(C)c3)C2=O)no1 (centres undefined)	1	11	13	/	5
Cc1cccc(C(=O)NC(=S)NNC(=O)c2ccccc2Cl)c1	19	38	17	86*	13
CC1(C)N=C(SCC(=O)Nc2ccc(Cl)cc2Cl)C(c2ccccc2)=N1	99*	22	20	3	12
Cc1ccccc1C(=O)NN1C(=O)CSC1=S	/	18	11	-1	-10
Cc1cc2ncn(-c3ncnc4sc5c(c34)CCCC5)c2cc1C	/	37	40	33	19
Cc1cccnc1Nc1nc(-c2ccccn2)cs1	106*	-30	10	106*	34
Oc1ccc2ccccc2c1/C=N/c1nc2c(s1)CCCC2	20	15	33	-3	13
Cc1ccccc1C(=O)Nc1ccccc1N1CCN(C(=O)c2ccccc2)CC1	0	31	28	55*	3
CC(=O)c1cccc(OC(=O)c2ccc3c(=O)n4c(nc3c2)CCC4)c1	-88	24	15	54*	-4
Cc1cccc(NC(=O)c2nc[nH]c2C(=O)N[C@@H](CC(C)C)C(=O)OC(C)(C)C)c1	-10	24	41	100*	17
CCN(C[C@H]1N[C@@](Cc2ccccc2)(C(=O)OC)[C@H]2C(=O)N(C)C(=O)[C@@H]12)C(=O)NC(C)C	3	9	8	/	-6
COc1ccc(C(=O)NC(=S)Nc2ccc(N3CCOCC3)c(Cl)c2)cc1[N+](=O)[O-]	0	3	6	68*	1
O=C(OCC(=O)C12CC3CC(CC(C3)C1)C2)c1ccc(CO)cc1	11	21	21	/	16
Cc1ccc2[nH]c(O)c(N=Nc3nc4ccccc4s3)c2c1	-4	9	12	108*	3
O=c1c2ccccc2sn1-c1cc(S(=O)(=O)N2CCOCC2)ccc1N1CCCC1	-15	25	10	85*	8
COc1cc(OC)cc(C(=O)NNC(=O)c2ccc3c(c2)OCCO3)c1	/	-10	3	/	7
Cc1onc(-c2ccccc2)c1C(=O)NNC(=O)c1ccccc1	-23	5	-7	/	7
CC(=O)c1cccc(NC(=O)COc2ccccc2C(=O)c2cc(C#N)c(=O)n(C3CCCCC3)c2)c1	4	26	12	10	-3
CC(C(=O)NC1C(=O)N2C(C(=O)O)=C(CSc3nnnn3C)CSC12)n1cc(Cl)cn1 (centres undefined)	-21	9	2	105*	6
COc1ccc2c(c1)C=C(C(=O)NCc1ccc(Cl)cc1)CO2	98*	27	35	7	-15
Cc1ccc(-n2c(O)c(C=Nc3ccccc3-c3n[nH]c(=S)[nH]c3=O)c3ccccc3c2=O)c(C)c1	2	11	17	73*	7
CC(=O)Oc1oc(-c2ccccc2)nc1/C=N/c1ccccn1	19	29	43	3	26
CCOC(=O)c1ccc(N(CCC2CO2)S(=O)(=O)c2ccc(C)cc2)cc1 (centres undefined)	18	/	/	/	/
CC(=O)C1=C(c2ccc(Br)cc2)C(=O)c2ccccc2C1=O	102*	/	/	66*	/
